Bioassay records (PubChem)
In the library only some 11% were active in any assay of this set; here they are far more common.
Pf growth 96h – Primary qHTS for delayed death inhibitors of the malarial parasite plastid, 96 hour incubation. P. falciparum luciferase reporter growth, 96 h. actives 6.9% (n = 320,000). Potency, µM (top dose mostly 28.7 µM), inactives show at the highest dose activity change, negative = inhibition, most hits filed as inhibitors; further: on the % scale 0 is the no-effect control and ±100 the full control effect
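Two-generation exposure (96 h) targets delayed-death phenotype. Reporter parasites carrying integrated firefly luciferase, in red cells at 2% hematocrit and 0.05% parasitemia final, kept at 37 C, 5% CO2; luminescence loss indicates inhibition.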
HCV inh – qHTS Assay for Inhibitors of Hepatitis C Virus (HCV); Potency, µM (titrated, usually from 41.8 µM), for inactives: at the highest dose activity change, negative = inhibition, usual class: inhibitors; AID 651820, 2012; actives 3.4% (n = 340,000); Huh7.5.1 HCVcc-Cre infection, luciferase reporter, 44 h; further: on the % scale 0 is the no-effect control and ±100 the full control effect
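Seed cells (1,000/well) for 4 h; treat with compound and infect with HCVcc-Cre, moi about 0.5. Incubate 44 h, then detect luciferase activity.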
VACV mCherry inh – qHTS for Stage-Specific Inhibitors of Vaccinia Orthopoxvirus: mCherry Reporter Primary qHTS | Vaccinia virus mCherry reporter infection, fluorescence | Potency, µM (doses to about 36.5 µM), for the others: top-dose activity change, negative = inhibition, usual class: inhibitors | actives 0.63% (n = 310,000) | AID 720579, 2013; calls by dose curve; tested in A549 cells; further: on the % scale 0 is the no-effect control and ±100 the full control effect; nearly all actives have a fitted effect of over 35% in size
Pf growth 48h – Primary qHTS for delayed death inhibitors of the malarial parasite plastid, 48 hour incubation. actives 5.9% (n = 310,000). AID 504832, 2011. P. falciparum luciferase growth in erythrocytes, 48 h. Potency, µM (doses to about 28.7 µM), for inactives: top-dose activity change, negative = inhibition, actives largely listed as inhibitors; further: on the % scale 0 is the no-effect control and ±100 the full control effect
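In quantitative HTS format, infected erythrocytes bearing luciferase-reporter parasites were treated for a single generation at 37 C. Luminescence after adding detection reagent served as the growth measure.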
Vaccinia Venus – qHTS for Stage-Specific Inhibitors of Vaccinia Orthopoxvirus: Venus Reporter Primary qHTS | actives 0.46% (n = 330,000) | Vaccinia virus Venus reporter expression, fluorescence | Potency, µM (doses to about 36.5 µM), without a hit: at the highest dose activity change, negative = inhibition, hits mostly inhibitors; calls by dose curve; tested in A549 cells; further: on the % scale 0 is the no-effect control and ±100 the full control effect; nearly all actives have a fitted effect of over 30% in size
NS1 function inh – qHTS Assay for Inhibitors of Influenza NS1 Protein Function. actives 0.4% (n = 270,000). Potency, µM (highest dose often 46.1 µM), for the others: at the highest dose activity, positive = more growth; calls by dose curve; further: actives are rising curves; nearly all actives have a fitted effect of over 50% in size
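Recovery from NS1-induced slow growth read by OD600 in budding yeast switched to galactose assay medium (pH 6.0, -URA) at 1:100 dilution. Compound 23 nl per well; the matching strain lacking NS1 serves as control.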
An asterisk follows results filed as active; i = inactive; ? = inconclusive; · = no result given; ! = not active in a repeat; [ ] = remark or other dose. Unless noted, the call rests on the fitted dose curve; in most records, active means well fitted inhibition curve with a large enough effect; inconclusive means small, poorly fitted or top-dose-only effect, or another doubt; inactive means no such curve, though single readings can be large or run the other way. Potency means the concentration at half of the fitted maximal effect.

SMILES	Pf growth 96h	HCV inh	VACV mCherry inh	Pf growth 48h	Vaccinia Venus	NS1 function inh
COc1cccc(NC(=O)N2CCN(c3nc(-c4cccc(OC)c4)cs3)CC2)c1	?	11µM*	·	?	·	0%
CCN(CC)c1ncnc2c1ncn2Cc1c(Cl)cccc1Cl	5%	13µM*	-24%	?	-15%	-3%
CCc1ccc(NC(=O)COC(=O)C2(c3ccc(Cl)cc3)CCCC2)cc1	15µM*	?	i	-15%	-21%	-3%
Cn1c2ccccc2c(=O)c2c(=O)n(-c3ccc(F)cc3)c(-c3cccs3)nc21	5.2µM*	-13%	-5%	?	0%	-1%
COc1cccc2cc(C(=O)Nc3ccc(C)cc3)c(=O)oc12	·	·	2%	·	11%	·
COc1cc2cc(CN(CCN3CCOCC3)C(=O)Nc3ccc(F)cc3)c(=O)[nH]c2cc1OC	0%	21%	·	?	·	-4%
COC(=O)c1ccc(COc2c(F)c(F)cc(F)c2F)o1	19%	15%	·	14%[0.00184 µM]	·	0%
COc1ccc(S(=O)(=O)Nc2ccc(S(=O)(=O)NCC3CCCO3)cc2)cc1 (configuration not stated)	78%	-18%	-17%	11%	6%	11%
CC(=O)OC[C@H]1O[C@H](CCO/N=C(\C)CCN2CCCc3nc(C)c(C)cc32)C=C[C@@H]1OC(C)=O	?	-9%[8.37 µM]	·	?	·	3%
FC(F)(F)c1ccc(C2[C@H]3CN(Cc4cccnc4)[C@H](c4ccccc4)C34CC2(c2ccccc2)C4)cc1 (some centres not stated)	2.3µM*	-2%[8.37 µM]	?	2.9µM*	9%	18%
O=C(NC1CC(=O)N(c2ccccc2)C1)c1cccs1 (configuration not stated)	·	·	-7%[7.34 µM]	·	-10%[7.34 µM]	·
O=C(CN1C(=O)C2CCCCC2C1=O)Nc1cccc(C(F)(F)F)c1 (configuration not stated)	·	4%	-13%	·	-9%	·
CCOCCCNC(=O)CCCC1=NS(=O)(=O)c2ccccc2N1	-8%	13%	-12%	15%	-8%	0%
COc1ccc(C(=O)Nc2ncccc2C)cc1S(=O)(=O)N1CCCc2ccccc21	23%	1%	-17%	-14%	-11%	·
Cc1nn(-c2ccccn2)c(C)c1Oc1ccccc1O	2.6µM*	-29%	-11%	·	-7%	-11%
CCOC(=O)c1ccccc1NC(=O)c1ccc2c(SCC(=O)O)c3c(nc2c1)CCCC3	?	-14%	·	2.3µM*	·	25%
CCCCOC(=O)Nc1ccc(S(=O)(=O)Nc2ncccn2)cc1	23%	6%	14%	12%	-6%	0%
CN1C[C@@H]2C(c3ccc(Cl)nc3)C3(c4ccc(C#N)cc4)CC2(C3)[C@H]1c1ccccc1 (some centres not stated)	?	?	-22%	?	-18%	-4%
O=C(NC1CCCCCC1)C1CCN(S(=O)(=O)c2ccccc2)CC1	2.9µM*	3%	·	-1%	·	-4%
O=C1C=C(O)c2cccc3cccc1c23	?	21%	?	4%	1%	28%
COc1cccc(NC(=O)Nc2ccc(CC(=O)O)cc2)c1	2.3µM*	14%	7%	21%	-7%	6%
CCCn1cc(C(=O)OCC)c(=O)c2cc(F)c(F)cc21	2%	-8%	-3%	-9%	-23%	-2%
Cc1cccc(NC(=O)CSc2nnc(CNC(=O)c3ccc(S(=O)(=O)N(C)C)cc3)n2-c2cccc(C)c2)c1	7.4µM*	?	-2%	?	-10%	-16%
O=C(Nc1ccccc1)c1ccc(-c2ccccc2)s1	18%	7%	?	227%	-30%	·
COC(=O)[C@@]1(Cc2ccc(OC)cc2)[C@H]2c3cc(C(=O)N4CCCC4)n(Cc4c(CO)[nH]cc(C)c4=O)c3C[C@H]2CN1C(=O)c1ccccc1	·	-5%	0%	·	-6%	·
SMILES	Pf growth 96h	HCV inh	VACV mCherry inh	Pf growth 48h	Vaccinia Venus	NS1 function inh
COc1ccc(C(CNC(=O)COc2ccccc2)N2CCCCC2)cc1 (configuration not stated)	15µM*	?	·	?	·	·
CCCN1CCC(NCc2cn(C)nc2-c2ccc(Oc3ccccc3)cc2)CC1	?	11µM*	·	1.7µM*	·	1%
COc1ccc(NC(=O)N2CCCC(c3nc(-c4ccc(OC)cc4)no3)C2)cc1 (configuration not stated)	19%	22µM*	i	44%	-21%	-13%
O=C(NNC(=O)c1ccc(Br)s1)c1ccc(F)c(S(=O)(=O)N2CCOCC2)c1	10µM*	13%	·	-12%	·	·
c1ccc2c(c1)NC1(CCCCC1)n1c-2nc2ccccc21	2%	-4%	·	·	·	-40%
CCOc1ccccc1N(C(=O)c1snc(C(N)=O)c1N)C(C(=O)NCC1CCCO1)c1ccc2ncccc2c1 (configuration not stated)	?	-2%	i	?	-5%	2%
COc1ccc(S(=O)(=O)N2CCC(C(=O)NC(c3nc4ccccc4[nH]3)C(C)C)CC2)cc1 (configuration not stated)	?	-3%	·	10µM*	·	·
COCc1cc(=O)[nH]c(SCC(=O)c2ccccc2)n1	-20%	14%	i	2.1µM*	-13%	1%
Cc1oc(-c2cccc(Br)c2)nc1CN1CCC(C(=O)NCCc2ccc(Cl)cc2)CC1	·	·	-8%	·	-17%	·
N#Cc1nc(COc2cccc(Cl)c2)oc1NCCN1CCOCC1	20%	20%	-20%	-5%	-9%	1%
Cc1cccc(OCCCC(=O)Nc2ccc(N3CCOCC3)cc2)c1	?	-1%	-17%	·	-5%	8%
N#Cc1cc(S(=O)(=O)c2ccccc2)c(N)[nH]c1=O	?	5%	·	3.7µM*	·	12%
Cc1c(C)[n+](=O)c2c(n1[O-])C(Br)CCC2Br (configuration not stated)	8%	10%	-10%	3%	5%	5%
COCc1c(Br)c(C)nc(OCC(=O)N/N=C/c2cc(C)n(-c3ccc([N+](=O)[O-])cc3)c2C)c1C#N	?	?	·	12µM*	·	7%
